Experimental data from PubChem BioAssay AID1159580 (chemical genetic matrix, 2015).
The campaign covered roughly 5,500 compounds. About 2,000 (36%) were called active. Roughly 18% stayed inconclusive and do not appear here. The list shows a part of the results. Unmarked numbers belong to inactive results. Cut-off read from the data, not from the text of the source: active = normalized growth mostly below about 0.91 (no sharp cut-off); inconclusive = no clear call, values can overlap the other calls; inactive = mostly above about 0.92.

Experiment: chemical genetic growth profiling, strain panel (AID 1159580);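 note: tested at 20 µM; growth read once vehicle control cultures reached saturation at 30 °C; 1 = growth at the plate median or of vehicle wells; lower values mean less growth of the strain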
Conditions: S. cerevisiae deletion strains, growth OD
[1] = locus YJR075W, strain HOC1, active compounds read low
[2] = locus YMR307W, strain GAS1, active compounds read low

## COc1cc2nc(N(C)CCCNC(=O)C3CCCO3)nc(N)c2cc1OC (centres undefined)
Locus YAL021C, strain ccr4, active compounds read low
  normalized growth: 1.02
Locus YAL026C, strain drs2, active compounds read low
  normalized growth: 1
Locus YAL030W, strain snc1, active compounds read low
  normalized growth: 0.979
Locus YBL061C, strain skt5, active compounds read low
  normalized growth: 0.986
Locus YBR009C, strain hhf1, active compounds read low
  normalized growth: 1.01
Locus YBR021W, strain FUR4, active compounds read low
  normalized growth: 0.994
Locus YBR023C, strain chs3, active compounds read low
  normalized growth: 0.997
Locus YBR171W, strain sec66, active compounds read low
  normalized growth: 0.988
Locus YBR229C, strain ROT2, active compounds read low
  normalized growth: 1
Locus YBR231C, strain swc5, active compounds read low
  normalized growth: 0.998
Locus YBR279W, strain paf1, active compounds read low
  normalized growth: 0.993
Locus YCL011C, strain gbp2, active compounds read low
  normalized growth: 0.993
Locus YCL016C, strain dcc1, active compounds read low
  normalized growth: 1
Locus YCL029C, strain bik1, active compounds read low
  normalized growth: 1.02
Locus YCL061C, strain MRC1, active compounds read low
  normalized growth: 0.996
Locus YCL069W, strain vba3, active compounds read low
  normalized growth: 0.993
Locus YCR088W, strain abp1, active compounds read low
  normalized growth: 0.986
Locus YDL005C, strain med2, active compounds read low
  normalized growth: 1
Locus YDL035C, strain GPR1, active compounds read low
  normalized growth: 1.03
Locus YDL040C, strain nat1, active compounds read low
  normalized growth: 0.993
Locus YDL074C, strain BRE1, active compounds read low
  normalized growth: 1.03
Locus YDL101C, strain DUN1, active compounds read low
  normalized growth: 1.01
Locus YDL185W, strain tfp1, active compounds read low
  normalized growth: 1.02
Locus YDL192W, strain arf1, active compounds read low
  normalized growth: 1.01
Locus YDR001C, strain nth1, active compounds read low
  normalized growth: 0.997
Locus YDR069C, strain doa4, active compounds read low
  normalized growth: 0.991
Locus YDR101C, strain arx1, active compounds read low
  normalized growth: 1.01
Locus YDR137W, strain rgp1, active compounds read low
  normalized growth: 1
Locus YDR159W, strain sac3, active compounds read low
  normalized growth: 1.03
Locus YDR162C, strain NBP2, active compounds read low
  normalized growth: 1.03
Locus YDR195W, strain ref2
  normalized growth: 0.972
Locus YDR297W, strain sur2, active compounds read low
  normalized growth: 1
Locus YDR318W, strain mcm21, active compounds read low
  normalized growth: 1.02
Locus YDR334W, strain swr1, active compounds read low
  normalized growth: 0.999
Locus YDR335W, strain msn5, active compounds read low
  normalized growth: 1
Locus YDR388W, active compounds read low
  normalized growth: 0.999
Locus YDR392W, strain spt3, active compounds read low
  normalized growth: 1.01
Locus YDR502C, strain sam2, active compounds read low
  normalized growth: 1
Locus YEL003W, strain gim4, active compounds read low
  normalized growth: 1
Locus YEL037C, strain rad23, active compounds read low
  normalized growth: 0.998
Locus YEL061C, strain CIN8 (second series), active compounds read low
  normalized growth: 0.986
Locus YEL061C, strain CIN8, active compounds read low
  normalized growth: 1.01
Locus YER015W, strain faa2, active compounds read low
  normalized growth: 0.995
Locus YER016W, strain bim1, active compounds read low
  normalized growth: 0.998
Locus YER110C, active compounds read low
  normalized growth: 1
Locus YER111C, strain swi4, active compounds read low
  normalized growth: 0.987
Locus YER155C, strain BEM2 (second series), active compounds read low
  normalized growth: 0.999
Locus YER155C, strain BEM2, active compounds read low
  normalized growth: 0.998
Locus YER167W, strain BCK2, active compounds read low
  normalized growth: 1.01
Locus YFR010W, strain ubp6, active compounds read low
  normalized growth: 0.992
Locus YGL078C, strain dbp3, active compounds read low
  normalized growth: 1
Locus YGL086W, strain mad1, active compounds read low
  normalized growth: 1.01
Locus YGL167C, strain pmr1, active compounds read low
  normalized growth: 0.995
Locus YGL173C, strain kem1, active compounds read low
  normalized growth: 0.994
Locus YGL227W, strain vid30, active compounds read low
  normalized growth: 0.986
Locus YGL240W, strain doc1, active compounds read low
  normalized growth: 0.987
Locus YGL248W, strain PDE1, active compounds read low
  normalized growth: 1.01
Locus YGL253W, strain hxk2, active compounds read low
  normalized growth: 0.992
Locus YGR135W, strain pre9, active compounds read low
  normalized growth: 0.998
Locus YGR252W, strain gcn5, active compounds read low
  normalized growth: 0.95
Locus YHR013C, strain ard1, active compounds read low
  normalized growth: 0.999
Locus YHR027C, strain rpn1, active compounds read low
  normalized growth: 0.997
Locus YHR030C, strain SLT2, active compounds read low
  normalized growth: 1.03
Locus YHR079C, strain IRE1 (second series), active compounds read low
  normalized growth: 0.997
Locus YHR094C, strain hxt1, active compounds read low
  normalized growth: 1
Locus YHR129C, strain ARP1, active compounds read low
  normalized growth: 1.01
Locus YHR142W, strain chs7, active compounds read low
  normalized growth: 0.979
Locus YHR200W, strain rpn10, active compounds read low
  normalized growth: 1.01
Locus YIL066C, strain RNR3, active compounds read low
  normalized growth: 1.04
Locus YIL073C, strain SPO22, active compounds read low
  normalized growth: 1.03
Locus YIL125W, strain kgd1, active compounds read low
  normalized growth: 1.01
Locus YIR030C, strain dcg1, active compounds read low
  normalized growth: 0.995
Locus YJL092W, strain hpr5, active compounds read low
  normalized growth: 0.995
Locus YJL095W, strain BCK1 (second series), active compounds read low
  normalized growth: 0.994
Locus YJL095W, strain BCK1, active compounds read low
  normalized growth: 1.03
Locus YJL115W, strain asf1, active compounds read low
  normalized growth: 1
Locus YJL129C, strain trk1, active compounds read low
  normalized growth: 1
Locus YJL134W, strain LCB3, active compounds read low
  normalized growth: 1.02
Locus YJL154C, strain vps35, active compounds read low
  normalized growth: 0.993
Locus YJL164C, strain tpk1, active compounds read low
  normalized growth: 1
Locus YJL166W, strain qcr8, active compounds read low
  normalized growth: 0.985
Locus YJL168C, strain set2, active compounds read low
  normalized growth: 0.994
Locus YJL187C, strain SWE1 (second series), active compounds read low
  normalized growth: 1.02
Locus YJL187C, strain SWE1, active compounds read low
  normalized growth: 0.999
Locus YJR043C, strain POL32, active compounds read low
  normalized growth: 1.03
[1]
  normalized growth: 1.01
Locus YKL009W, strain mrt4, active compounds read low
  normalized growth: 1.01
Locus YKL068W, active compounds read low
  normalized growth: 1.01
Locus YKL085W, strain MDH1 (second series), active compounds read low
  normalized growth: 1.02
Locus YKL085W, strain MDH1, active compounds read low
  normalized growth: 1.02
Locus YKL190W, strain CNB1, active compounds read low
  normalized growth: 1.03
Locus YKR001C, strain vps1, active compounds read low
  normalized growth: 1.01
Locus YKR026C, strain gcn3, active compounds read low
  normalized growth: 0.995
Locus YKR091W, strain srl3, active compounds read low
  normalized growth: 0.995
Locus YLL001W, strain dnm1, active compounds read low
  normalized growth: 0.99
Locus YLL026W, active compounds read low
  normalized growth: 0.992
Locus YLL041C, strain sdh2, active compounds read low
  normalized growth: 0.998
Locus YLR027C, strain aat2, active compounds read low
  normalized growth: 0.991
Locus YLR039C, strain RIC1, active compounds read low
  normalized growth: 1.07
Locus YLR058C, strain SHM2, active compounds read low
  normalized growth: 1.02
Locus YLR102C, strain apc9, active compounds read low
  normalized growth: 1.01
Locus YLR221C, strain rsa3, active compounds read low
  normalized growth: 0.998
Locus YLR258W, strain gsy2, active compounds read low
  normalized growth: 0.994
Locus YLR262C, strain YPT6 (second series), active compounds read low
  normalized growth: 0.981
Locus YLR262C, strain YPT6, active compounds read low
  normalized growth: 1.07
Locus YLR268W, strain sec22, active compounds read low
  normalized growth: 0.99
Locus YLR320W, strain mms22, active compounds read low
  normalized growth: 1
Locus YLR330W, strain CHS5, active compounds read low
  normalized growth: 1.02
Locus YLR342W, strain FKS1 (second series), active compounds read low
  normalized growth: 1.03
Locus YLR342W, strain FKS1, active compounds read low
  normalized growth: 0.995
Locus YLR357W, strain rsc2, active compounds read low
  normalized growth: 0.984
Locus YLR370C, strain arc18, active compounds read low
  normalized growth: 1.01
Locus YLR371W, strain rom2, active compounds read low
  normalized growth: 1.02
Locus YLR384C, strain iki3, active compounds read low
  normalized growth: 0.988
Locus YLR418C, strain cdc73, active compounds read low
  normalized growth: 0.995
Locus YML016C, strain PPZ1, active compounds read low
  normalized growth: 1.01
Locus YML032C, strain rad52, active compounds read low
  normalized growth: 1
Locus YML120C, strain ndi1, active compounds read low
  normalized growth: 0.998
Locus YML124C, strain tub3, active compounds read low
  normalized growth: 0.997
Locus YMR058W, strain fet3, active compounds read low
  normalized growth: 0.996
Locus YMR078C, strain ctf18, active compounds read low
  normalized growth: 0.998
Locus YMR125W, strain sto1, active compounds read low
  normalized growth: 0.995
Locus YMR129W, active compounds read low
  normalized growth: 0.987
Locus YMR205C, strain PFK2, active compounds read low
  normalized growth: 0.993
Locus YMR223W, strain ubp8, active compounds read low
  normalized growth: 1.03
Locus YMR231W, strain pep5, active compounds read low
  normalized growth: 1
[2]
  normalized growth: 1.02
Locus YNL067W, strain RPL9B, active compounds read low
  normalized growth: 1.02
Locus YNL071W, strain lat1, active compounds read low
  normalized growth: 1
Locus YNL209W, strain ssb2, active compounds read low
  normalized growth: 0.996
Locus YNL233W, strain BNI4, active compounds read low
  normalized growth: 1.02
Locus YNL248C, strain rpa49, active compounds read low
  normalized growth: 0.982
Locus YNL250W, strain rad50, active compounds read low
  normalized growth: 1.04
Locus YNL271C, strain bni1, active compounds read low
  normalized growth: 1
Locus YNL298W, strain CLA4, active compounds read low
  normalized growth: 1
Locus YNL307C, strain MCK1, active compounds read low
  normalized growth: 1
Locus YNL322C, strain KRE1 (second series), active compounds read low
  normalized growth: 0.985
Locus YNR049C, strain mso1, active compounds read low
  normalized growth: 0.994
Locus YNR052C, strain pop2, active compounds read low
  normalized growth: 0.995
Locus YOL012C, strain htz1
  normalized growth: 0.863
Locus YOL147C, strain pex11, active compounds read low
  normalized growth: 1.01
Locus YOR001W, strain rrp6, active compounds read low
  normalized growth: 1
Locus YOR061W, strain CKA2, active compounds read low
  normalized growth: 1.02
Locus YOR069W, strain VPS5, active compounds read low
  normalized growth: 1
Locus YOR070C, strain gyp1, active compounds read low
  normalized growth: 0.998
Locus YOR080W, strain dia2, active compounds read low
  normalized growth: 0.983
Locus YOR083W, strain WHI5, active compounds read low
  normalized growth: 1
Locus YOR106W, strain vam3, active compounds read low
  normalized growth: 1.01
Locus YOR136W, strain idh2, active compounds read low
  normalized growth: 1
Locus YOR144C, strain elg1, active compounds read low
  normalized growth: 0.999
Locus YOR184W, strain ser1, active compounds read low
  normalized growth: 1.03
Locus YOR265W, strain rbl2, active compounds read low
  normalized growth: 0.988
Locus YOR270C, strain vph1, active compounds read low
  normalized growth: 1.03
Locus YOR290C, strain snf2, active compounds read low
  normalized growth: 1.03
Locus YOR316C, strain cot1, active compounds read low
  normalized growth: 0.999
Locus YPL051W, strain arl3, active compounds read low
  normalized growth: 0.997
Locus YPL078C, strain atp4, active compounds read low
  normalized growth: 0.988
Locus YPL106C, strain sse1, active compounds read low
  normalized growth: 0.991
Locus YPL240C, strain hsp82, active compounds read low
  normalized growth: 0.974
Locus YPL241C, strain CIN2, active compounds read low
  normalized growth: 1.01
Locus YPR119W, strain clb2, active compounds read low
  normalized growth: 0.991
Locus YPR141C, strain kar3, active compounds read low
  normalized growth: 1.01
Locus YPR163C, strain tif3, active compounds read low
  normalized growth: 1
Locus YPR167C, strain met16, active compounds read low
  normalized growth: 1
Strain wtn01, active compounds read low
  normalized growth: 0.998

## CC[C@@H]1C=C/C=C/C[C@H](C)[C@@H](O)[C@](C)(O)C(=O)[C@H](C)[C@@H](O)[C@H](C)C(=O)[C@H](C)[C@@H](O)[C@H](C)/C=C/C(=O)O[C@H]2[C@@H](C)[C@@H](CC1)O[C@@]1(CC[C@@H](C)[C@@H](CC(C)O)O1)[C@@H]2C (some centres undefined)
Locus YAL040C, strain CLN3, active compounds read low
  normalized growth: 0.989
Locus YCL061C, strain MRC1 (second series), active compounds read low
  normalized growth: 1.01
Locus YDR150W, strain NUM1, active compounds read low
  normalized growth: 1
Locus YDR363W, strain ESC2, active compounds read low
  normalized growth: 0.961
Locus YER002W, strain NOP16, active compounds read low
  normalized growth: 0.945
[1]
  normalized growth: 0.973
Locus YMR263W, strain SAP30, active compounds read low
  normalized growth: 1.02
[2]
  normalized growth: 0.911 (active)
Locus YNL128W, strain TEP1, active compounds read low
  normalized growth: 0.96
Locus YNL175C, strain NOP13, active compounds read low
  normalized growth: 0.969
Locus YNL197C, strain WHI3, active compounds read low
  normalized growth: 0.99
Locus YNL224C, strain SQS1, active compounds read low
  normalized growth: 0.993
Locus YOR083W, strain WHI5 (second series), active compounds read low
  normalized growth: 0.971
Locus YPL055C, strain LGE1, active compounds read low
  normalized growth: 0.936
